# Structures can show the parent of a compound that is named as a salt. Whole data set: some 1,000 compounds, median “cFRET/donor change relative to DMSO, normalised to beta-lapachone positive control (supercomplex I-IV assembly)” near 0.18, cut for the lowest 2% near -1. Shown is part of a subset that was picked to be rich in the lowest values.
# System: C2C12 (NDUFB8-AcGFP / COX8A-DsRed-Monomer FRET reporter)
# Assay: cFRET/donor change relative to DMSO, normalised to beta-lapachone positive control (supercomplex I-IV assembly) (fraction of beta-lapachone effect); higher = more respiratory supercomplex assembly
# Settings: 40 µM; 24 h
# Experimental: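 Cells were treated with 40 uM compound for 24 h and imaged on an IN Cell Analyzer 6000. Corrected FRET was divided by donor signal (cFRET/donor) and measured in two replicate experiments. The score is (mean cFRET/donor of compound - mean DMSO) / (mean beta-lapachone 40 uM - mean DMSO). Compounds flagged for prominent cell death, abnormal morphology or decreased cell number were excluded.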
row,SMILES,cFRET/donor change
1,Cc1nc(C#Cc2cccnc2)cs1 [MTEP hydrochloride],0.691
2,N=C(N)NC(=O)c1nc(Cl)c(N)nc1N [Amiloride hydrochloride],-0.0692
3,"Cn1c(=O)c2[nH]c(-c3ccccc3)nc2n(C)c1=O [1,3-Dimethyl-8-phenylxanthine]",-1.5
4,CN(CCCOc1ccc(Cc2ccccc2)cc1)CCC(=O)O,0.52
5,O=C(CCCCCN1CCN(c2ccccc2-c2ccccc2)CC1)NC1CCCc2ccccc21 (stereo not drawn) [LP 12 hydrochloride hydrate],1.51
6,Cn1cnc([N+](=O)[O-])c1Sc1ncnc2[nH]cnc12 [Azathioprine],0.496
7,O=C(CCSCc1ccco1)NNC(=O)N1Cc2ccccc2Oc2ccc(Cl)cc21,0.36
8,NC(N)=NCc1cccc(I)c1 [m-Iodobenzylguanidine hemisulfate],-0.0455
9,"NC(N)=NC(=O)c1nc(Cl)c(N2CCCCCC2)nc1N [5-(N,N-hexamethylene)amiloride]",0.351
10,Cn1c(=O)c2[nH]c(-c3ccc(S(=O)(=O)O)cc3)nc2n(C)c1=O [8-(p-Sulfophenyl)theophylline],0.086
11,COc1ccc2cccc(CCNC(C)=O)c2c1 [Agomelatine],0.0655
12,Clc1ccc2c(c1)N=C(N1CCNCC1)c1ccccc1N2 [N-Desmethylclozapine],0.316
13,"O=c1cc(-c2ccccc2)oc2c(O)c(O)ccc12 [7,8-Dihydroxyflavone hydrate]",-0.0745
14,O=c1c(O)c(-c2ccc(O)cc2O)oc2cc(O)cc(O)c12 [Morin],-3.25
15,Nc1ccc(-c2ccc3ccccc3n2)cc1 [BF-170 hydrochloride],-0.429
16,NS(=O)(=O)C#Cc1ccccc1 [Pifithrin-mu],0.551
17,Cc1cc2c(cc1Cl)N(C(=O)Nc1cccc3ncccc13)CC2,-0.136
18,CN1CCN(CCCN2c3ccccc3Sc3ccc(C(F)(F)F)cc32)CC1 [Trifluoperazine dihydrochloride],0.794
19,O=P(O)(O)C(O)(Cn1ccnc1)P(=O)(O)O [Zoledronic acid monohydrate],0.239
20,"Cn1c(=O)c2[nH]c(C3CCCC3)nc2n(C)c1=O [8-Cyclopentyl-1,3-dimethylxanthine]",0.158
21,CC(NCCc1ccc(O)cc1)C(O)c1ccc(O)cc1 (stereo not given) [Ritodrine hydrochloride],-0.0849
22,CCN(c1nc(N)c(C(=O)NC(=N)N)nc1Cl)C(C)C [5-(N-Ethyl-N-isopropyl)amiloride],-1.88
23,CO[C@H]1O[C@@H]2O[C@@]3(C)CC[C@H]4[C@H](C)CC[C@@H]([C@H]1C)[C@@]24OO3 [Artemether],0.954
24,NS(=O)(=O)c1cc2c(cc1Cl)N=CNS2(=O)=O [Chlorothiazide],0.223
25,C[C@]12C=CC(=O)C=C1CC[C@@H]1C2=CC[C@]2(C)[C@@H](C(=O)CN3CCN(c4cc(N5CCCC5)nc(N5CCCC5)n4)CC3)CC[C@@H]12,-1.85

# — the supplement of paper PMC9877034
